Measurements: PubChem BioAssay (NCATS)
Inconclusive results are not listed. A call without a number means that no potency is given here. Calls of active or inactive are those of the source. Calls come from the whole dose curve; as a rule, active = well fitted inhibition curve with a large enough effect; inconclusive = small, poorly fitted or top-dose-only effect; inactive = flat fitted curve, though single readings scatter.

Target: Voltage-gated inwardly rectifying potassium channel KCNH2 (Homo sapiens) (UniProt Q12809)
Experiment: qHTS Assay for Small Molecule Inhibitors of the Human hERG Channel Activity (AID 588834);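 note: lower thallium flux fluorescence means stronger hERG block; nearly all actives have a fitted effect of over 50% in size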
Details: U2OS BacMam hERG, FluxOR thallium flux fluorescence; series mostly up to 46.1 µM
Outline: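 Blockade is seen as reduced FluxOR thallium-flux fluorescence in U2OS cells expressing hERG from a BacMam construct, in Opti-MEM with 2% FCS. Concentration-response data fitted to the Hill equation for AC50.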
Potency is the fitted concentration of half-maximal effect.

Voltage-gated inwardly rectifying potassium channel KCNH2 (Homo sapiens), sequence (Q12809 whole entry, looked up): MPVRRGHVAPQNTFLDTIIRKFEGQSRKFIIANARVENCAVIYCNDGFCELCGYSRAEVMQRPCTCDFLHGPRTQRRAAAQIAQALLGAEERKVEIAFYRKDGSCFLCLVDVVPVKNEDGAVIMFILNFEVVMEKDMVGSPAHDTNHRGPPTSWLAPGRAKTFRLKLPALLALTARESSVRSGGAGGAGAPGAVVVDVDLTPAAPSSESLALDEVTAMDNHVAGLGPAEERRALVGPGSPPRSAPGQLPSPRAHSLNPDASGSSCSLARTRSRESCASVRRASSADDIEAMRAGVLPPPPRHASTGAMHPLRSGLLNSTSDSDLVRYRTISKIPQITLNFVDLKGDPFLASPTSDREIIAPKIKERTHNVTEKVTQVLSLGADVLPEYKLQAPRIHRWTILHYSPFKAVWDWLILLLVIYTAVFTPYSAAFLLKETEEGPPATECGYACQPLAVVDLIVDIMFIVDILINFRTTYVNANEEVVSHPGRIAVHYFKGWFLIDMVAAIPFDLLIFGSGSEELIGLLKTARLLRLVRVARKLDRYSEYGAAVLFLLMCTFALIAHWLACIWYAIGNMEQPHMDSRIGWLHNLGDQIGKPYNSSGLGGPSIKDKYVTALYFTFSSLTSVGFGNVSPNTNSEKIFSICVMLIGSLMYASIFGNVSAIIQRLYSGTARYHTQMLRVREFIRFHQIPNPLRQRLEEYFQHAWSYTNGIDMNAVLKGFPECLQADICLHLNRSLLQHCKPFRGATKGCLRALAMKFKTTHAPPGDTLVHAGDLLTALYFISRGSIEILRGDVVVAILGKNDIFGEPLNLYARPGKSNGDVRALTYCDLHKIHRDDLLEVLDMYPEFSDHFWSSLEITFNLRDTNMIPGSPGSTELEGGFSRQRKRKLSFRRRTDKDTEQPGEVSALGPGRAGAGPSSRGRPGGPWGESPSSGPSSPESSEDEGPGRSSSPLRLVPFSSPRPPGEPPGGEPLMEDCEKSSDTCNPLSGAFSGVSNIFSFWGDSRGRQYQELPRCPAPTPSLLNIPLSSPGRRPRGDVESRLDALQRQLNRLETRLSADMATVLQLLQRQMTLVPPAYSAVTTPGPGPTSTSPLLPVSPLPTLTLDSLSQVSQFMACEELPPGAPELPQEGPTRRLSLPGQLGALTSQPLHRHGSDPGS

SMILES | Potency
CP(=O)(O)C1=CCNCC1 | inactive
CN1CC[C@@]2(C)c3cc(O)ccc3N(C)C12 (some centres not stated) | 35.5 µM (active)
C[C@@H](Cc1ccccc1)N(C)C | inactive
CCCCCCC(C)(C)c1ccc([C@@H]2C[C@H](O)CC[C@H]2CCCO)c(O)c1 | 8.91 µM (active)
NCCCP(=O)(O)O | inactive
CC1OC1P(=O)(O)O (configuration not stated) | inactive
c1csc(C2(N3CCCCC3)CCCCC2)c1 | inactive
NCC(O)c1cc(O)c(O)cc1F (configuration not stated) | inactive
C[N+]1(C)CCC(OC(=O)C(c2ccccc2)c2ccccc2)CC1 | inactive
NC(=O)c1ccc(OCC(O)CN2CC=C(c3ccc(F)cc3)CC2)cc1 (configuration not stated) | 7.94 µM (active)
NC(=O)CI | inactive
C[C@]12CC[C@H](O)C[C@H]1CC[C@@H]1[C@@H]2CC[C@]2(C)[C@@H](c3ccc(=O)oc3)C[C@H]3O[C@]132 | inactive
O=C(OCCN1CCCCC1)C(O)(c1ccccc1)c1ccccc1 | 11.2 µM (active)
CN1[C@@H]2CC[C@H]1CC(OC1c3ccccc3CCc3ccccc31)C2 (some centres not stated) | 8.91 µM (active)
CCCN(CCC)CCc1c[nH]c2ccc(C(N)=O)cc12 | 6.31 µM (active)
CN1CCc2cccc(Cl)c2CC1 | inactive
CC(N)Cc1c[nH]c2ccc(O)cc12 (configuration not stated) | inactive
Oc1cccc[c]1[Hg][Cl] | 20 µM (active)
CN1C2CCC1CC(OC(c1ccccc1)c1ccc(Cl)cc1)C2 (configuration not stated) | 0.501 µM (active)
CCC1(C)CC(=O)NC(=O)C1 | inactive
CCC1(c2ccccc2)C(=O)NC(=O)NC1=O | inactive
NC(C(=O)O)c1cc(=O)[nH]o1 (configuration not stated) | inactive
